In the supplement of paper PMC12645437, “Orthogonal IMiD-Degron Pairs Induce Selective Protein Degradation in Cells” (ACS Chemical Biology, 2025):
Whole data set: some 8,300 sequences, median “log2 fold change of degron read counts, EGFP-low vs EGFP+ sorted cells (limma voom), compound-induced degradation” near -1.1, cut for the highest 2% near 3.2. For the sample, the highest values were picked, then their nearest neighbours and some sequences at random.

T1: CRBN, Q96SW2
T1 chain: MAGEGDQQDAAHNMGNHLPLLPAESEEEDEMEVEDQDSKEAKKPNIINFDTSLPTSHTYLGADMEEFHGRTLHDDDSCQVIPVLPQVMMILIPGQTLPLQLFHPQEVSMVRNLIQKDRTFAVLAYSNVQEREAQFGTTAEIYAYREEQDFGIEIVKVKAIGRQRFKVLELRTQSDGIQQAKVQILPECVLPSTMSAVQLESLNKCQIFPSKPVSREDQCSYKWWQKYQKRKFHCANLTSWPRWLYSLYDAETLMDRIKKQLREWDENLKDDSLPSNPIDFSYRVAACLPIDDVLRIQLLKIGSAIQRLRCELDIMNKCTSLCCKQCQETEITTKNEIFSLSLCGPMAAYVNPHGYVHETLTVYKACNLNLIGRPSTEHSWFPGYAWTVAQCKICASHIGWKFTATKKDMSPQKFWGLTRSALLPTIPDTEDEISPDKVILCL


Molecular target: T1, CRBN, Q96SW2
Test: log2 fold change of degron read counts, EGFP-low vs EGFP+ sorted cells (limma voom), compound-induced degradation; higher = more compound-induced degradation of the degron-EGFP fusion; degrons are variants of IKZF1/3 zinc finger 2; compound dose not given here
Conditions: Jurkat, 18 h
[1] = compound: compound 19 (5-tert-butyl-thalidomide)
[2] = compound: compound 22 (5-morpholino-thalidomide)
[3] = compound: compound 33 (diphenyl IMiD analogue)
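Further: pooled lentiviral library of zinc finger degron-EGFP fusions in mCherry-positive Jurkat cells, FACS-sorted after compound exposure, with degron abundance counted by next-generation sequencing.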

Sequence | log2 fold change of degron read counts [1] | log2 fold change of degron read counts [2] | log2 fold change of degron read counts [3] | log2 fold change of degron read counts (compound: thalidomide)
FKCDQCGACFTQKGNLLRHIKL [46F_47K_49D_50Q_52G_53A_54C_55F_67L_, Q9UKT9] | -2.75 | -3.31 | -3.66 | -3.24
FLCPQCGAIFTQKGNLLRHIKL [46F_47L_49P_50Q_52G_53A_54I_55F_67L_, Q9UKT9] | -1.63 | -1.54 | -0.716 | -0.881
FKCDICGASFTQKGNLLRHIKL [46F_47K_49D_50I_52G_53A_54S_55F_67L_, Q9UKT9] | -0.288 | -2.66 | -3.19 | -1.69
FACDVCGAQFTQKGNLLRHIKL [46F_47A_49D_50V_52G_53A_54Q_55F_67L_, Q9UKT9] | 1.75 | -0.392 | -1.04 | -1.67
FHCEICGAVFTQKGNLLRHIKL [46F_47H_49E_50I_52G_53A_54V_55F_67L_, Q9UKT9] | 1.69 | 1.65 | 1.31 | 0.109
FSCEICGAVFTQKGNLLRHIKL [46F_47S_49E_50I_52G_53A_54V_55F_67L_, Q9UKT9] | 2.73 | 1.89 | 2.49 | 1.44
FFCEICGAVFTQKGNLLRHIKL [46F_47F_49E_50I_52G_53A_54V_55F_67L_, Q9UKT9] | 3.46 | 3.76 | 2.2 | 1.64
FGCEICGAVFTQKGNLLRHIKL [46F_47G_49E_50I_52G_53A_54V_55F_67L_, Q9UKT9] | 2.88 | 2.6 | 2.14 | 1.13
FMCEICGAVFTQKGNLLRHIKL [46F_47M_49E_50I_52G_53A_54V_55F_67L_, Q9UKT9] | -1.1 | -0.16 | 2.5 | 1.37
FACEICGAVFTQKGNLLRHIKL [46F_47A_49E_50I_52G_53A_54V_55F_67L_, Q9UKT9] | 3.29 | 2.39 | 1.27 | 0.606
FYCEICGAVFTQKGNLLRHIKL [46F_47Y_49E_50I_52G_53A_54V_55F_67L_, Q9UKT9] | 3.66 | 3.6 | 2.79 | 1.07
FTCEICGAVFTQKGNLLRHIKL [46F_47T_49E_50I_52G_53A_54V_55F_67L_, Q9UKT9] | 0.417 | 1.97 | 2.08 | 2.64
FNCEICGAVFTQKGNLLRHIKL [46F_47N_49E_50I_52G_53A_54V_55F_67L_, Q9UKT9] | 1.15 | -0.231 | 0.00137 | -0.335
FWCEICGAVFTQKGNLLRHIKL [46F_47W_49E_50I_52G_53A_54V_55F_67L_, Q9UKT9] | 3.33 | 3.51 | 2.5 | 0.916
FCCEICGAVFTQKGNLLRHIKL [46F_47C_49E_50I_52G_53A_54V_55F_67L_, Q9UKT9] | 1.77 | 1.91 | 2.47 | 2.16
FECEICGAVFTQKGNLLRHIKL [46F_47E_49E_50I_52G_53A_54V_55F_67L_, Q9UKT9] | -0.462 | -0.764 | 1.98 | 2.39
FVCPICGRLFTQKGNLLRHIKL [46F_47V_49P_50I_52G_53R_54L_55F_67L_, Q9UKT9] | -1.24 | -0.36 | 0.85 | 1.08
LVCNQCGFKCTQKGNLLRHIKL [46L_47V_49N_50Q_52G_53F_54K_55C_67L_, Q9UKT9] | -2.22 | -2.27 | -2.4 | -0.986
